# A selection: hits, their analogues and other compounds. The true share with any hit is near 4%.
# PK Bst: alters activity of Bacillus stearothermophilus pyruvate kinase; purified pyruvate kinase, luminescence ATP production; ribose 5-phosphate activator present at AC10; Potency, µM; 1.2% of 51,000 active; AID 361; in the data active means potency below about 11 µM; inconclusive means mostly about 12 µM to 25 µM;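 the screen sought inhibitors and activators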;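 further: scaled between full activation by ribose 5 phosphate and full inhibition by luteolin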
# HEK293 cAMP ctrl: raises cAMP in parental HEK293 cells, TSHR agonist counter-screen | parental HEK293 CNG cAMP sensor, membrane potential fluorescence | Potency, µM (doses to about 57.1 µM), for the others: at the highest dose activation, actives largely listed as activators | 2.5% of 73,000 active | AID 938; further: % of control where 0% means no effect; nearly all actives have a fitted effect of over 55% in size
#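 Parental HEK 293 cells stably expressing a modified CNG channel (no TSHR) report cAMP rise as membrane depolarization. Membrane potential dye with 100 uM RO 20-1724 was loaded for 60 min at room temperature, then compound added for 30 min; fluorescence read at 590 nm.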
# TSHR ag: TSH receptor (human) agonism. P16473. HEK293-CNG-TSHR cells (CNG channel as cAMP sensor), membrane potential dye, cAMP. Potency, µM (titrated, usually from 57.1 µM), without a hit: at the top dose activation, actives largely listed as activators. 0.48% of 73,000 active. AID 926; active means well fitted activation curve with a large enough effect in the main read-out, with a control signal flat, not every such curve was filed as active; inconclusive means small, poorly fitted or top-dose-only effect, or a change in a side signal; inactive means no such curve, though single readings can be large or run the other way; % of control where 0% means no effect;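 further: the control signal comes from parental cells without the receptor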
#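 HEK 293 cells stably expressing TSHR and a modified CNG channel, with CNG-only parental cells as counterscreen, were preloaded 60 min at room temperature with membrane potential dye containing 100 uM RO 20-1724. Compound exposure was 30 min, and depolarization was read as fluorescence at 590 nm.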
# Casp7 inh: caspase-7 (human) inhibition, allosteric or competitive; Potency, µM (titrated, usually from 57.5 µM), inactives show top-dose activity change, negative = inhibition, hits mostly inhibitors; P55210; 0.02% of 75,000 active; recombinant caspase-7, Ac-DEVD-AFC fluorescence rate; active means well fitted inhibition curve with a large enough effect in the main read-out, with a control signal flat, not every such curve was filed as active; inconclusive means small, poorly fitted or top-dose-only effect, or a change in a side signal; further: % of control where 0% means no effect
# Target sequence (P55210 24-198 limits assumed): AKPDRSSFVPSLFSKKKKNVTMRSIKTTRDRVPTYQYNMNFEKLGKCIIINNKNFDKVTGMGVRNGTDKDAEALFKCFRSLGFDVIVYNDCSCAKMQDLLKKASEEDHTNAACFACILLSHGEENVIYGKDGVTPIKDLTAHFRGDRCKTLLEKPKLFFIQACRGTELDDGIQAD
# Target sequence (P55210 207-303 limits assumed): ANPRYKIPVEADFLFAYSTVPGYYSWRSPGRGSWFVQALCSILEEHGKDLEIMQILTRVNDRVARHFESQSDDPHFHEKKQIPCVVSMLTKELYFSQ
# GBA activity: alters purified human glucocerebrosidase activity | Potency, µM | P04062 | 1.1% of 48,000 active | purified enzyme, resorufin glucoside fluorescence (screen aimed at inhibitors), 20 min; in the data active means potency below about 15 µM; inconclusive means mostly about 16 µM to 33 µM;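 further: the screen sought inhibitors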
#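 Compounds titrated against 0.2 nM normal enzyme, 30 uM resorufin beta-D-glucopyranoside substrate, citrate/phosphate buffer with taurocholate and tween-20, pH 5.9. Reaction ran 20 min at room temperature; fluorescence (Ex 548/Em 600) gave AC50.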
# Caspase-1 inhib: blocks human caspase-1 allosterically or competitively; P29466; Caspase-1 enzyme, Ac-WEHD-AFC fluorogenic rate; Potency, µM (titrated, usually from 57.5 µM), for the others: at the highest dose activity change, negative = inhibition, hits mostly inhibitors; 0.03% of 75,000 active; AID 900;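 further: plate controls were vehicle for no effect and no substrate for full effect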
# Target sequence (P29466 120-297 limits assumed): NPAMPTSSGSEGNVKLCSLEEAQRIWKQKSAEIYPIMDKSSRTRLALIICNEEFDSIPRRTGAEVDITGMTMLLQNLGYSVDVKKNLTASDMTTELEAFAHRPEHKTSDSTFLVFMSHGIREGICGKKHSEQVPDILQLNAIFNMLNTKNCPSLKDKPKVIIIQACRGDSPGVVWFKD
# Target sequence (P29466 317-404 limits assumed): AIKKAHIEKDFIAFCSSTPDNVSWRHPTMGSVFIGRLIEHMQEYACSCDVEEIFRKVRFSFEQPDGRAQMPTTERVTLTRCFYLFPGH
# Active calls of the source: *; i = inactive; ? = inconclusive; . = no result given; ! = not confirmed by another sample; [ ] = dose if it differs, or a comment. Unless noted, the call rests on the fitted dose curve; in most records, active means well fitted curve in the direction sought with a large enough effect; inconclusive means small, poorly fitted or top-dose-only effect, or another doubt; inactive means no such curve, though single readings can be large; an effect the other way counts as inactive or inconclusive. Potency means the concentration at half of the fitted maximal effect.
SMILES,PK Bst,HEK293 cAMP ctrl,TSHR ag,Casp7 inh,GBA activity,Caspase-1 inhib
O=c1oc2ccccc2n1CSC1=NCCS1,>57,-2%,18%,-1%,>77,-1%
O=C(CSc1nc(Nc2ccccc2)nc(N2CCOCC2)n1)Nc1ccc2c(c1)OCCO2,>57,10%,25µM*,-5%,>77,-4%
CC1CCN(CCCNC(=O)c2coc3nc4ccccc4nc23)CC1,>57,2%,4%,?,>77,.
O=c1c(-c2cccs2)nc2cnc(N3CCNCC3)nc2n1C1CC1,.,-15%,-7%,?,.,.
CC(C)n1c(-c2ccc(N(C)C)cc2)nc2ccccc21,.,14%,22%,0%,>77,-2%
c1cc2c(cc1C(N1CCNCC1)N1CCNCC1)OCO2,.,-3%[11.4 µM],2%[11.4 µM],1%[11.5 µM],.,0%[11.5 µM]
FC(F)(F)c1ccc(N2CCN(c3cc(-c4ccccc4)nc4ncnn34)CC2)nc1,>57,16µM*,?,-5%,>77,-6%
CCOC(=O)c1ccc(NC(=O)c2cc3ccccc3o2)cc1,.,25µM*,?,-1%,.,-1%
C/C(NC(=O)c1ccccc1)=C1/C(=O)CC2C1C2(C)C (stereo unspecified),.,4µM*,?,0%,.,-4%
Cc1noc(C)c1CSc1nnc2n(-c3ccccc3)c(=O)c3ccccc3n12,>57,11%,7%,-2%,>77,0%
Cn1c(-c2ccc(Br)o2)nc2ccccc21,?,?,?,-3%,>77,-1%
CC(C)S,.,12%,-1%,1%,.,0%
Cc1cc(N)n2ncc(-c3ccccc3)c2n1,4.8*,-33%,?,-3%,.,0%
CCOC(=O)c1cnc(-n2nc(C)cc2C)nc1NCc1ccc2c(c1)OCO2,>57,2%,2%,-2%,>77,0%
COC(=O)c1ccc2c(=O)n(C3CCCCC3)c(SCC#N)nc2c1,>57,20µM*,?,1%,.,0%
CNC(=O)[C@@H]1O[C@@H](n2cnc3c(NCc4ccc(N)cc4)ncnc32)[C@@H](O)[C@H]1O,.,?,?,1%,.,2%
C[N+](C)(C)c1nc(N)nc2c1ncn2[C@H]1O[C@@H](CO)[C@@H](O)[C@H]1O,.,7%[11.4 µM],2%[11.4 µM],-3%[11.5 µM],.,-3%[11.5 µM]
O=C(Nc1ccc2oc(-c3ccccc3)nc2c1)c1cccnc1,.,3%,-2%,-1%,>77,3%
CC(C)C(=O)Nc1ccc(NC(=O)c2cc3ccccc3o2)cc1,>57,7%,5%,-1%,9.8*,0%
CCC1Oc2ccc(C)cc2N(CC(=O)NCCC2=CCCCC2)C1=O (stereo unspecified),>57,6.3µM*,?,0%,>77,-2%
COc1cccc(NC(=O)c2ccccc2-c2nc(-c3ccccc3)no2)c1,>57,10µM*,?,-1%,>77,-3%
Cc1ccc(OC[C@H](O)[C@H](C)NC(C)C)c2c1CCC2,.,40µM*!,?,-1%,.,-1%
CCCCNc1nc(C)nc2c1nc(-c1ccccc1)n2CC1CCCN1CC (stereo unspecified),.,16µM*,?,-1%,.,2%
CN1CCN(c2nc(-c3ccoc3)nc3ccccc23)CC1,.,15%,5µM*,-12%,.,-6%
CNCCCC12CCC(c3ccccc31)c1ccccc12,>26,40µM*!,?,-1%,.,-1%
SMILES,PK Bst,HEK293 cAMP ctrl,TSHR ag,Casp7 inh,GBA activity,Caspase-1 inhib
NNC(=O)[C@@H](O)[C@H](O)[C@H](O)CO,.,-2%[11.4 µM],5%[11.4 µM],-2%[11.5 µM],.,-2%[11.5 µM]
O=C(c1cc(C(F)(F)F)cc(C(F)(F)F)c1)N1CCC2(CC1)CCN(c1ncccn1)CC2,.,5%,-4%,-3%,.,-6%
c1ccc2c(c1)nnn2-c1ncnc2sc3c(c12)CCCC3,>57,?,?,-3%,>77,-2%
O=C(CSc1nc2scc(-c3ccco3)c2c(=O)n1-c1ccccc1)NCC1CCCO1 (stereo unspecified),>57,18%,32µM*,-19%,>77,-4%
COc1ccc2c3c(ccc2c1)N[C@H](C(=O)O)CC3,.,8%[11.4 µM],7%[11.4 µM],3%[11.5 µM],.,1%[11.5 µM]
Cc1cc(C)cc(N(CC(=O)O)S(=O)(=O)c2cccnc2)c1,.,-1%,4%,3%,.,-3%
O=C1NCCCC2c3cc(O)c4ccccc4c3OC12N1CCCCC1 (stereo unspecified),>57,-5%,1%,?,>77,32µM*
O=C(Nc1cccc2ccccc12)OC1C=CS(=O)(=O)C1 (stereo unspecified),>57,32µM*,?,-2%,>77,-2%
N#Cc1nc(-c2ccc(Cl)cc2)oc1N1CCCCC1,5.1*,.,.,.,.,.
NCCC[C@@H](CC(=O)N[C@@H]1CCCC[C@H]1C(=O)N[C@H](CC(=O)N[C@@H](CCC(=O)O)CC(=O)O)Cc1ccccc1)NC(=O)C[C@H](CO)NC(=O)[C@@H]1CNCC[C@H]1N,.,12%,.,.,.,.
CCCCNc1nc2ccccc2n1CC(=O)N1CCc2ccccc2C1,>57,2µM*,?,2%[0.00368 µM],>77,-1%
CCOc1ccc(OCCSc2nnnn2C2CCCCC2)cc1,>57,20µM*,?,-3%,>77,-3%
COc1ccccc1-c1cc(NCc2cccc(C)c2)ncn1,.,20µM*,?,-8%,.,-7%
CCC(Oc1ccccc1)C(=O)Nc1ccccc1OC (stereo unspecified),.,32µM*,?,1%,.,-1%
COc1ccccc1-c1cc(C(F)(F)F)nc(S(=O)(=O)CCCC(=O)Nc2cc(C)on2)n1,>57,5%,21%,1%,9.4*,-2%
O=C(NC1=NCCS1)c1ccc(-c2ccc(Cl)cc2)o1,5.4*,3%,-2%[11.4 µM],0%,?,2%
CN1CCC(CNC(=O)c2ccc(Cc3nc4ccccc4[nH]3)cc2)CC1,.,-21%,9%,-2%,.,-1%
O=C(O)COc1ccc2occ(C(=O)c3ccccc3)c2c1,>57,7%,-13%,-4%,>77,0%
CC(=O)C1=C(C)NC(SCC(=O)c2ccccc2)=C(C#N)C1CC(C)C (stereo unspecified),>57,3%,10µM*,-5%,>77,-4%
CCCCN(CCCC)S(=O)(=O)c1ccc(C(=O)Nc2nnc(COC)o2)cc1,>57,14%,10%,2%,?,1%
N#Cc1nc(-c2ccco2)oc1N1CCCC1,>57,11%,7%,-1%,>77,-12%
COc1ccc(S(=O)(=O)N2CCN(CCO)CC2)cc1-c1nnc2c3ccccc3c(C)nn12,.,8%,2%,0%,.,-1%
C[C@@H](N=C(N)N)C(=O)O,.,-1%[11.4 µM],0%[11.4 µM],1%[11.5 µM],.,2%[11.5 µM]
COCCNC(=O)c1ccccc1NC(=O)COc1ccccc1,>57,0%,6%,-2%,>77,2%
O=C(O)CCSCC(=O)c1ccc2c(c1)OCCO2,>57,14%,21%,0%,>77,1%
COc1ccc(-n2nc(C(=O)NCc3ccco3)c3c4ccccc4n(C)c3c2=O)cc1,>57,10µM*,?,1%,>77,-4%
Cc1ccc(Cn2nnc3c(=O)[nH]c(C4CCN(S(=O)(=O)c5ccc(F)cc5)CC4)nc32)cc1,>57,-7%,7%,-2%,5.5*,-3%
Cn1c(=NC(=O)C2CCN(S(=O)(=O)c3cccs3)CC2)sc2ccccc21,>57,14%,25µM*,-2%,>77,2%

# Screens: PubChem BioAssay, National Center for Advancing Translational Sciences (NCATS)
